# Shown are actives, neighbours in structure and some others; about 11% of the full set was active somewhere.
# PNC inhibitor = perinucleolar compartment assembly inhibition; PC3M PTB-GFP, PNC prevalence imaging, 16 h; stronger effect = lower value; activity change (PNC), negative = inhibition, % at 10 µM; actives 3.1% (n = 140,000); AID 2417;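 active = readout at or below -70, meaning at least 70% loss of cells showing the perinucleolar compartment, a nuclear body marking cancer cells; inconclusive = readout between -30 and a set limit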;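 also: plate controls were DMSO wells for no effect and camptothecin positive control wells for full effect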
#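 PC3M cells stably expressing PTB-GFP, 750–1000 cells/well, treated 16 h at 37 °C with compound (23 nl of library stock), in duplicate. After paraformaldehyde fixation and Hoechst stain, imaged at 20x; PNC prevalence scored by image analysis.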
# IMPase Li inh = cell-permeable IMPase inhibitors with lithium potentiation. CHO-M1 cells, IP1 TR-FRET (IP-One), carbachol + lithium. Potency, µM (top dose mostly 59.4 µM), for inactives: top-dose activity, negative = IMPase inhibition, most hits filed as inhibitors. actives 0.35% (n = 210,000). AID 1457; active = well fitted curve in the direction sought with a large enough effect; inconclusive = small, poorly fitted or top-dose-only effect, or another doubt; inactive = no such curve, though single readings can be large; an effect the other way counts as inactive or inconclusive;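 also: IP1 builds up when IMPase is blocked and the TR-FRET signal falls; potency is read from the fitted curve at half-maximal effect; plate controls were basal vehicle for no effect and high inhibitor control for full effect; nearly all actives have a fitted effect of over 50% in size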
#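 CHO cells stably expressing M1 receptor (2000/well) were cultured 16–30 h, then exposed to compounds with a small lithium addition for 30 min at 37C. IP1 was measured by TR-FRET competition; AC50 from Hill fits.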
# NPSR antagonist = blocks cAMP signaling of the human neuropeptide S receptor; CHO-NPSR cells, cAMP TR-FRET, antagonist mode; Q6W5P4; actives 1% (n = 220,000); AID 1461; Potency, µM (top dose mostly 38.3 µM), without a hit: at the top dose activity change, negative = inhibition, usual class: inhibitors; active = well fitted curve in the direction sought with a large enough effect; inconclusive = small, poorly fitted or top-dose-only effect, or another doubt; inactive = no such curve, though single readings can be large; an effect the other way counts as inactive or inconclusive; also: potency is read from the fitted curve at half-maximal effect; nearly all actives have a fitted effect of over 50% in size
# Target sequence (Q6W5P4 whole entry, looked up): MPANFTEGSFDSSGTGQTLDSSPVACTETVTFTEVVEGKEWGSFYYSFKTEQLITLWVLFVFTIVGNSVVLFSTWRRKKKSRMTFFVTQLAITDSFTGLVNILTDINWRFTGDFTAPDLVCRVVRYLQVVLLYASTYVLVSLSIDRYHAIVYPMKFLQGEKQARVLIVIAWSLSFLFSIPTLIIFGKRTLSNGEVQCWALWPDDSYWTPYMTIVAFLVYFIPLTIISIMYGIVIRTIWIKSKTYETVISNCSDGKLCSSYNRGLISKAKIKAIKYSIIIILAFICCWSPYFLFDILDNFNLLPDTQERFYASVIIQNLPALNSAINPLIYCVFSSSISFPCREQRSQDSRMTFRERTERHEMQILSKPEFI
# HPGD block = HPGD (human) dehydrogenase inhibition. P15428. purified HPGD, NADH fluorescence kinetic, PGE2 substrate. Potency, µM, for the others: at the highest dose activity change, negative = inhibition, actives largely listed as inhibitors. actives 4.3% (n = 150,000). AID 894; also: potency is read from the fitted curve at half-maximal effect
# Target sequence (P15428 whole entry, looked up): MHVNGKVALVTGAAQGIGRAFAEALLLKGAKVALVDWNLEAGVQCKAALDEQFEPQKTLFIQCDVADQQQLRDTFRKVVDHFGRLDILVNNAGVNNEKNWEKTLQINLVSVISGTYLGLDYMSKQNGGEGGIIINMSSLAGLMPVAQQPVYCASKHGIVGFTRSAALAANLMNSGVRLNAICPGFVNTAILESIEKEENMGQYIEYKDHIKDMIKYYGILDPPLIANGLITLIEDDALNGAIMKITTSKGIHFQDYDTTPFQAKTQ
#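 20 nM HPGD preincubated 15 min at room temperature with compound in 50 mM Tris-HCl pH 8, 0.01% Tween 20. Started with 1 mM NAD+ and 30 uM prostaglandin E2; NADH fluorescence (360/450 nm) read 5 times over 30-s intervals, last minus first.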
# ALDH1A1 block = blocks purified human ALDH1A1 activity. P00352. Purified ALDH1A1, NADH fluorescence, propionaldehyde substrate. actives 7.3% (n = 220,000). AID 1030. Potency, µM (highest dose often 75.3 µM), inactives show at the top dose activity, negative = inhibition, most hits filed as inhibitors;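 also: potency is read from the fitted curve at half-maximal effect; plate controls were no enzyme wells and a reference inhibitor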
# IMPase inh = membrane-permeable compound that blocks inositol monophosphatase; CHO-M1 cells, IP1 accumulation, HTRF TR-FRET ratio; 120,000 tested, under 10 active; P97697; inhibition (IP1 accumulation), % at 46.1 µM; active = well fitted curve in the direction sought with a large enough effect in the signal ratio, not every such curve was filed as active; inconclusive = small, poorly fitted or top-dose-only effect, or a change in a side signal; inactive = no such curve, though single readings can be large or run the other way; the % refers to the signal ratio;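 also: cells stimulated with carbachol in lithium chloride buffer; plate controls were DMSO basal wells for no effect and reference inhibitor wells for full effect; higher means more IMPase inhibition seen as more IP1 and lower FRET ratio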
#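 Elevated IP1 in lysates lowers TR-FRET signal (665/620 ratio and 620 channel reported). Cells were CHO-M1, given carbachol (50 uM as added) plus 50mM LiCl, pH 7.4, 30 min, 37C; compounds titrated up to 46 uM; AC50 by Hill equation.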
# An asterisk follows results filed as active; ? = inconclusive; · = no result given; [ ] = remark or other dose. Unless noted, calls follow the shape of the dose curve; as a rule, active = well fitted inhibition curve with a large enough effect (not every such curve was filed as active); inconclusive = small, poorly fitted or top-dose-only effect, or another doubt; inactive = no such curve, though single readings can be large or run the other way. Unless noted, % is scaled to controls: 0 for no effect and ±100 for the full control effect.
SMILES,PNC inhibitor,IMPase Li inh,NPSR antagonist,HPGD block,ALDH1A1 block,IMPase inh
Cc1c(O)c(O)cc2c1oc1c3ccccc3oc(=O)c21,·,2%,·,-27%,-13%,·
O=C(CCN1C(=O)c2ccccc2C1=O)Nc1ccc2c(c1)OCCO2,-89*,17%[38.3 µM],?,-14%,?,6
CC(=O)OCC(=O)NCc1ccc2c(c1)OCO2,?,15%[38.3 µM],-6%[46.1 µM],20µM*,10%,2
O=C(O)c1cc2cc(Cl)cc(Cl)c2oc1=O,-14,-8%[38.3 µM],-11%[46.1 µM],?,-2%,-7
CN1CCN(c2nc(-c3ccco3)cc(C(F)(F)F)n2)CC1,-23,72%[38.3 µM],4%[46.1 µM],-16%,-3%,16
COCC(C)n1c(-c2ccc3c(c2)NC(=O)CO3)csc1=Nc1ccc(OC(F)F)cc1 (stereo not drawn),15,64%[38.3 µM],10µM*,-23%,?,15
O=C(C1CCCN(Cc2ccccc2)C1)N1CCCCC1 (stereo not drawn),54,45%[38.3 µM],-3%[46.1 µM],28µM*,20µM*,6
O=C(CCCn1c(=O)[nH]c2ccccc2c1=O)NC1CCCCCC1,37,11%[38.3 µM],?,?,?,-11[1.84 µM]
Fc1ccc2nc(N3CCOCC3)sc2c1,·,-7%,24%,·,7%,·
Cn1c(NCCCO)nc2c(c1=O)C1(CCCCC1)Cc1ccccc1-2,3,-7%[38.3 µM],14%[46.1 µM],?,?,-1
c1cncc(N=c2scc(-c3cccc4ccccc34)n2CCCn2ccnc2)c1,-92*,16%,-8%,-21%,?,·
Cc1cc(OCC(=O)NCC(C)C)cc(C)c1Br,14,-1%[38.3 µM],-14%[46.1 µM],14µM*,?,4
Cc1ccc(C(=O)C[n+]2cc(Br)cc(Br)c2)cc1[N+](=O)[O-],16,3%,1%,-6%,16µM*,·
CCOc1ccc(Oc2c(/C=N/NC(N)=O)c(C)nn2-c2ccccc2)cc1,24,22%,-1%,-8%,32µM*,·
CCOC(=O)c1c(NC(=O)C2=C(C)NC(=S)NC2c2ccc(F)cc2F)sc(C)c1C (stereo not drawn),?,-4%,-47%,-21%,11µM*,-3
Cc1onc(-c2c(F)cccc2Cl)c1C(=O)OCN1C(=O)c2ccccc2C1=O,-21,6%[38.3 µM],-23%[46.1 µM],1.4µM*,3%,10
COc1cc(/C=C2/C(=O)NN(c3cccc(C)c3)C2=O)ccc1OC(=O)c1ccco1,-7,19%,?,2µM*,3.2µM*,?
CC(C)CNC(=O)c1noc2c1CCCC2,?,23%[38.3 µM],6%[46.1 µM],-15%,-2%,?
COc1cccc(C2NC(=O)NC(C)=C2C(=O)Nc2ccccc2C)c1 (stereo not drawn),-4,-10%[38.3 µM],-2%[46.1 µM],-5%,12%,5
COc1ccccc1Nc1nc(N)nc(CN2CCC(Cc3ccccc3)CC2)n1,?,27%[38.3 µM],-15%[46.1 µM],?,13µM*,3
Cc1noc(C)c1COc1cccc(C(=O)Oc2ccc3c(c2)OCO3)c1,-17,9%,-15%[46.1 µM],-16%,13%,4
CCOc1cc(/C=C2\SC(=N)N(c3nonc3N)C2=O)ccc1OCC(N)=O,17,-9%,20%,13µM*,-18%,-9
COc1ccc(NC(=O)/C=C/c2ccccc2)c([N+](=O)[O-])c1,-82*,-6%,7%,-1%,8%,·
COc1cc2c(cc1OC)C1=C(C#N)CCC(=NC(=O)c3ccc(Cl)cc3)N1CC2,58,-21%[38.3 µM],-6%[46.1 µM],14µM*,-11%,-4
O=S1(=O)N=C(Nc2nncs2)c2ccccc21,22,27%[38.3 µM],3%[46.1 µM],28µM*,?,-1
SMILES,PNC inhibitor,IMPase Li inh,NPSR antagonist,HPGD block,ALDH1A1 block,IMPase inh
O=C(NC1CC1)c1ccc(-n2cccc2)cc1,·,1%,6%,·,-12%,·
Cc1ccc2[nH]c3c(c2c1)CN(C(=O)CN1CCN(c2ccccc2F)CC1)CC3,10,17%[38.3 µM],-22%[46.1 µM],-14%,8.9µM*,-1
Cc1nc2ccccn2c1C(=O)OCC#N,·,2%,14%,·,16µM*,·
COc1cc(/C=C2/SC(=O)N(Cc3ccccc3Cl)C2=O)ccc1OCc1ccncc1,26,1%[38.3 µM],3%[46.1 µM],1%,0.45µM*,0
CN(C)CCCOC(=O)COc1ccc(Br)cc1,·,·,-17%,·,-2%,·
COc1cc(C2C3C(=O)N(Cc4ccccc4)C(=O)C3ON2c2ccccc2)cc(OC)c1O (stereo not drawn),-1,12%[38.3 µM],-19%[46.1 µM],-22%,?,6
CCCCNC(=O)CNC(=S)N(Cc1ccccc1F)C1CCCCC1,·,6%,-42%,·,22µM*,·
O=C(NCc1cccnc1)c1cccc(F)c1,33,23%[38.3 µM],-9%[46.1 µM],-8%,-4%,7
CCOc1ccccc1Nc1nc2ccccc2n2cnnc12,27,-11%,2%,?,?,·
O=C(O)c1cc(-c2ccco2)nn1-c1cccc(Cl)c1,·,7%,-1%,·,2%,·
CCOC(=O)c1sc(NC(=O)CSc2nncs2)c(C(=O)OCC)c1C,8,0%[38.3 µM],-26%[46.1 µM],28µM*,?,19
Cc1c(CCOC(=O)c2cc([N+](=O)[O-])cc([N+](=O)[O-])c2)sc[n+]1CC(=O)c1ccc(Br)cc1,·,15%,?,·,2.5µM*,·
Cc1ccc(Cl)cc1N1CCN(Cc2nnnn2C2CCCCC2)CC1,44,9%[38.3 µM],?,-14%,?,4
c1ccc(-n2cc(CN3CCCC3)c(-c3ccc4c(c3)OCO4)n2)cc1,·,15%,-13%,·,?,·
Cc1ccc(-c2n[nH]c(=S)n2/N=C/C=C/c2ccccc2[N+](=O)[O-])cc1,-3,19%[38.3 µM],?,2.8µM*,5%,9
O=C(Nn1c(-c2ccc(F)cc2)nc2ccccc2c1=O)c1cccnc1,·,2%,9%,·,3%,·
Nc1nonc1C(=O)NC(c1ccccc1)c1ccccc1,6,19%[38.3 µM],-16%[46.1 µM],0%,14µM*,-3
CCOc1ccc(NC(=O)CSc2nc3cccnc3n2CCOC)cc1,-8,4%,10%[46.1 µM],-16%,28µM*,5
COc1ccc2c(C)c(C)c(=O)oc2c1OC,·,6%,5%,·,?,·
CN(C)c1ccc(/C=C/c2noc(-c3ccccc3O)n2)cc1,·,·,·,·,·,-5
O=C(c1ccco1)N1CCN(C(=O)C2(S(=O)(=O)c3ccc(Cl)cc3)CC2)CC1,1,-9%[38.3 µM],-6%[46.1 µM],-8%,5%,-2
O=C(CC1COc2ccccc2O1)NCc1ccccc1 (stereo not drawn),0,1%,5%[46.1 µM],-23%,-6%,·

# High-throughput results deposited in PubChem BioAssay by National Center for Advancing Translational Sciences (NCATS).
